Measurements taken from PubChem BioAssay (EPA / NIEHS).
The source made the active and inactive calls. The calls were made as follows: active = hit-call score of the fitted dose curve at least 0.9, where 1 is the maximum; inactive = score below 0.9.

What was measured:
[1] = APR_HepG2_NuclearSize_72hr: Apredica 72-hour HepG2 Assay for Nuclear Size (AID 2282925); details: high-content imaging, actives raise or lower the signal
In short: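 Compounds (0.39–200 uM, final DMSO 0.5%) were applied to HepG2 for 72 hr. Cells were then formaldehyde-fixed, permeabilized and labelled with Hoechst 33342. Nuclear diameter was quantified from six images per well.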

[2] = ATG_CRE_CIS: Attagene CIS-FACTORIAL HepG2 Assay for human cAMP Responsive Element (CRE) binding protein 3 (AID 2282926); details: HepG2 CRE cis-reporter, Attagene multiplexed mRNA; actives raise or lower the signal
In short: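 Capillary electrophoresis of 6-FAM-labelled, HpaI-digested PCR products quantified reporter transcripts. These came from HepG2 transiently transfected with cis-element reporters and exposed to test chemicals for 24 hours, with DMSO defining baseline activity.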

[3] = target: CCAAT/enhancer-binding protein beta (Homo sapiens) (UniProt P17676); test: ATG_C_EBP_CIS: Attagene CIS-FACTORIAL HepG2 Assay for human CCAAT/Enhancer Binding Protein (C/EBP) beta (AID 2282927); details: HepG2 Attagene cis-factorial transcription factor reporter; actives raise or lower the signal
CCAAT/enhancer-binding protein beta (Homo sapiens), sequence (P17676 whole entry, looked up): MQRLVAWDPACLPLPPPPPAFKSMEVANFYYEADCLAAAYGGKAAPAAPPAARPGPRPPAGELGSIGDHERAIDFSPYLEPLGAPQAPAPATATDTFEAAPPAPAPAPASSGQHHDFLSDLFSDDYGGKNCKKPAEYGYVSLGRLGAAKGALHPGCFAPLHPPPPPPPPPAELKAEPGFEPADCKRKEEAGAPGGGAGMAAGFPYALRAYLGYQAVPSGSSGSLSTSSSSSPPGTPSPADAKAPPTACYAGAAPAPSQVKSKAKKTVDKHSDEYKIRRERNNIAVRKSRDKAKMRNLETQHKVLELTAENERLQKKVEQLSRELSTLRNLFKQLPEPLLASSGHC
In short: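 Following a 24 h incubation with test chemical, transfected HepG2 cells yielded RNA whose reporter transcripts were quantified by RT-PCR and fluorescent capillary electrophoresis, with DMSO serving as baseline for bidirectional fitting.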

[4] = ATG_CMV_CIS: Attagene CIS-FACTORIAL HepG2 Assay for human CMV (Internal Marker) (AID 2282928); details: HepG2 CMV promoter reporter, transcription factor profiling; actives raise or lower the signal;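 also: endpoint acts as a background internal control marker rather than a target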
In short: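 Readout: fluorescent reporter cDNA fragments separated by capillary electrophoresis after RT-PCR and HpaI cut. Cells: HepG2 carrying transfected cis-promoter reporter constructs, dosed 24 h. Endpoint serves as background internal-marker control, fit bidirectionally versus DMSO.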

[5] = ATG_DR4_LXR_CIS: Attagene CIS-FACTORIAL HepG2 Assay for human Liver X Receptor (LXR), DR4 submotif (AID 2282929); details: HepG2 Attagene DR4 cis-reporter, mRNA transcription; actives raise or lower the signal
In short: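 Endogenous factor activity at a DR4 cis-element is read as reporter mRNA in transiently transfected HepG2 cells. Exposure lasts 24 h; transcripts are amplified, fluorescently labelled and sized by capillary electrophoresis, with DMSO as baseline.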

[6] = target: Aryl hydrocarbon receptor (Homo sapiens) (UniProt P35869); test: ATG_Ahr_CIS: Attagene CIS-FACTORIAL HepG2 Assay for human Aryl Hydrocarbon Receptor (Ahr) (AID 2282930); details: HepG2 AhR cis-factorial reporter transcription; actives raise or lower the signal
Aryl hydrocarbon receptor (Homo sapiens), sequence (P35869 whole entry, looked up): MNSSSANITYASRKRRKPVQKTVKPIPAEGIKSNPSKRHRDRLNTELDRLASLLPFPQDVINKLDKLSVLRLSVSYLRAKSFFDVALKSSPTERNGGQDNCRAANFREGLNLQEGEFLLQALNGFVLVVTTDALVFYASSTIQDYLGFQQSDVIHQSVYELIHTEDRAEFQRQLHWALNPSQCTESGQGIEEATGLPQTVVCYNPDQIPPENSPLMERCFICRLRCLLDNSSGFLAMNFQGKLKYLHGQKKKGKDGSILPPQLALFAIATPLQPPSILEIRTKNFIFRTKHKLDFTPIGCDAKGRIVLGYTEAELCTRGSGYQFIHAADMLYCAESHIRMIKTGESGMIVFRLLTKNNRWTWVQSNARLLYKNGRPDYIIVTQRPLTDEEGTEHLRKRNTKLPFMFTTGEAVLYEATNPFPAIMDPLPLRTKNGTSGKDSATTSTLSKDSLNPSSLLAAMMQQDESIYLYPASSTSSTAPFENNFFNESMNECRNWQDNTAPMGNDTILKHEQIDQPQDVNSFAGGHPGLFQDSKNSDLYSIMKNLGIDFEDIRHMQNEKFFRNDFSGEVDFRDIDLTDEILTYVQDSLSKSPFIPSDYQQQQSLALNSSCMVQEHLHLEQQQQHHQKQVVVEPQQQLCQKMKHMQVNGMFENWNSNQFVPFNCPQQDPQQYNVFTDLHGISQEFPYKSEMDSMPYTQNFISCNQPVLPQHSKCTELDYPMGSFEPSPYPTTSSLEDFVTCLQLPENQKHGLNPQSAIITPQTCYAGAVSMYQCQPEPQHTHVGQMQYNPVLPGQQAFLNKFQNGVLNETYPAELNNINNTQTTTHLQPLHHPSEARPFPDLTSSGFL
In short: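 Values derive from bidirectional fitting against DMSO negative control. Underlying signal: cis-element reporter mRNA in transiently transfected HepG2, harvested 24 h post-dose and measured by RT-PCR plus capillary electrophoresis.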

[7] = ATG_AP_2_CIS: Attagene CIS-FACTORIAL HepG2 Assay for human Activator Protein 2 (AP-2) (AID 2282932); details: HepG2 AP-2 cis-reporter, Attagene transcription factor profiling; actives raise or lower the signal
In short: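 Cells (HepG2) transfected with promoter-driven reporter constructs, treated 24 h. Total RNA reverse-transcribed, reporter cDNA PCR-amplified, FAM-labelled by primer extension, digested, resolved by capillary electrophoresis. Activity fitted both directions versus DMSO.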

[8] = ATG_BRE_CIS: Attagene CIS-FACTORIAL HepG2 Assay for human Bone Morphogenetic Protein (BMP) Response Element (BRE) (AID 2282933); details: HepG2 BMP response element reporter, Attagene transcription factor profiling; actives raise or lower the signal
In short: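 Read-out: reporter mRNA induction quantified by RT-PCR and capillary electrophoresis after 24 h chemical exposure of transfected HepG2 cells. Endogenous factor activity on the BMP response element; gain or loss fitted against DMSO baseline.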

[9] = target: Retinoic acid receptor alpha (Homo sapiens) (UniProt P10276); test: ATG_DR5_RAR_CIS: Attagene CIS-FACTORIAL HepG2 Assay for human Retinoic Acid Receptor Alpha (RARE), DR5 submotif (AID 2282934); details: HepG2 Attagene cis-factorial RARE DR5 reporter, mRNA; actives raise or lower the signal;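 as to AC50: reporter responds to endogenous RAR alpha beta and gamma in HepG2 not RARA alone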
Retinoic acid receptor alpha (Homo sapiens), sequence (P10276 whole entry, looked up): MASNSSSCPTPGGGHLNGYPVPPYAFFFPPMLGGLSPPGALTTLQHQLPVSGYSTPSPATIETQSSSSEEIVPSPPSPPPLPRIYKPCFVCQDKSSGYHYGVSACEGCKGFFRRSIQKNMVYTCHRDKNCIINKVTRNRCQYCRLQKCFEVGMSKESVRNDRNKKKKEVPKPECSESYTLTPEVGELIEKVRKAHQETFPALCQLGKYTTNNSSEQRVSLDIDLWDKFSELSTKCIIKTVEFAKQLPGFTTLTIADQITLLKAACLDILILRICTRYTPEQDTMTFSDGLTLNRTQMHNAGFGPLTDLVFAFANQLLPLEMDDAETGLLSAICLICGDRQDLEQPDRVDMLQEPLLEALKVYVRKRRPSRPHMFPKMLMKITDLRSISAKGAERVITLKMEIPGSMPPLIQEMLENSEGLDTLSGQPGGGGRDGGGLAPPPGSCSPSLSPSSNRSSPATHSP
In short: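 Endpoint fitted in both directions relative to DMSO as negative control. It reflects DR5 cis-element reporter mRNA induction in transiently transfected HepG2 cells, measured 24 h after dosing through RT-PCR and fluorescent capillary electrophoresis.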

[10] = target: Transcription factor E2F1 (Homo sapiens) (UniProt Q01094); test: ATG_E2F_CIS: Attagene CIS-FACTORIAL HepG2 Assay for human E2F Transcription Factor 1 (AID 2282935); details: HepG2 Attagene cis-reporter, E2F reporter RNA transcripts; actives raise or lower the signal
Transcription factor E2F1 (Homo sapiens), sequence (Q01094 whole entry, looked up): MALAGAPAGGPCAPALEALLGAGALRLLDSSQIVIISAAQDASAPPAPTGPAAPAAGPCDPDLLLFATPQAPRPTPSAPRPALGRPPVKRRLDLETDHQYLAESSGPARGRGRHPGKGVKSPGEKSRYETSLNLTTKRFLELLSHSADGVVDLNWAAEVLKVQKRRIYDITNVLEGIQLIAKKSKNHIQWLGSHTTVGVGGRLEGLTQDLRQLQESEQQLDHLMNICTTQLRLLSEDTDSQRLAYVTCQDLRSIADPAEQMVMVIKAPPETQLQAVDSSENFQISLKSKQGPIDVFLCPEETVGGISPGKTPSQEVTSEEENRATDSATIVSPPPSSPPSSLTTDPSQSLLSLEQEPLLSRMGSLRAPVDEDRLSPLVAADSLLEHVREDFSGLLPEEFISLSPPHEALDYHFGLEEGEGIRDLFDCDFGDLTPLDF
In short: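 First, HepG2 cells were transfected with reporter transcription units. Next, they were dosed for 24 h. Then RNA was isolated, converted to cDNA, PCR-amplified, FAM-labeled, HpaI-digested and analyzed by capillary electrophoresis.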

[11] = ATG_E_Box_CIS: Attagene CIS-FACTORIAL HepG2 Assay for human Enhancer Box (E-box) (AID 2282936); details: HepG2 E-box cis-reporter transcription, actives raise or lower the signal
In short: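 Endogenous transcription factor activity was sensed in human HepG2 liver cells through transfected cis-promoter reporter units. After 24 h of dosing, total RNA was reverse-transcribed and reporter cDNA resolved by capillary electrophoresis.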

[12] = ATG_M_61_CIS: Attagene CIS-FACTORIAL HepG2 Assay for M61 Transcription Factor (Internal Marker) (AID 2282937); details: HepG2 Attagene CIS-FACTORIAL M61 internal marker reporter; actives raise or lower the signal
In short: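 This endpoint serves as an internal background control within a multiplexed HepG2 cis-reporter panel. Cells are exposed for 24 h; reporter mRNA is amplified, fluorescently labelled and sized by capillary electrophoresis, with DMSO as negative control.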

[13] = ATG_M_19_CIS: Attagene CIS-FACTORIAL HepG2 Assay for M19 Transcription Factor (Internal Marker) (AID 2282939); details: HepG2 Attagene CIS-FACTORIAL M19 internal marker reporter; actives raise or lower the signal
In short: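 Readout: fluorescent reporter-transcript fragments by capillary electrophoresis after RT-PCR. Human HepG2 liver cells carried transfected MRTU constructs reporting endogenous transcription-factor activity; exposure 24 h. Gain or loss of signal fitted relative to DMSO.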

[14] = ATG_ERE_CIS: Attagene CIS-FACTORIAL HepG2 Assay for Estrogen Response Element (ERE) (AID 2282940); details: HepG2 ERE cis-reporter, Attagene RNA transcript; actives raise or lower the signal
In short: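 Readout: reporter mRNA induction by RT-PCR, FAM-labelled primer extension, HpaI digestion and capillary electrophoresis, 24 h after dosing transfected HepG2 cells. Endogenous transcription factors act on cis-element-regulated reporters. Gain or loss fitted against DMSO.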

[15] = ATG_Ets_CIS: Attagene CIS-FACTORIAL HepG2 Assay for human Erythroblast Transformation Specific (ETS) (AID 2282941); details: HepG2 ETS cis-reporter transcription, actives raise or lower the signal
In short: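 RT-PCR/capillary electrophoresis fluorescence read-out of reporter mRNA; HepG2 transient multi-reporter transfection; 24 h compound exposure; gain or loss of signal fitted bidirectionally relative to DMSO.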

[16] = target: Hepatocyte nuclear factor 3-beta (Homo sapiens) (UniProt Q9Y261); test: ATG_FoxA2_CIS: Attagene CIS-FACTORIAL HepG2 Assay for human Forkhead box A2 (FOXA2) (AID 2282942); details: HepG2 cis-reporter transcription factor activity, 24 h; actives raise or lower the signal
Hepatocyte nuclear factor 3-beta (Homo sapiens), sequence (Q9Y261 whole entry, looked up): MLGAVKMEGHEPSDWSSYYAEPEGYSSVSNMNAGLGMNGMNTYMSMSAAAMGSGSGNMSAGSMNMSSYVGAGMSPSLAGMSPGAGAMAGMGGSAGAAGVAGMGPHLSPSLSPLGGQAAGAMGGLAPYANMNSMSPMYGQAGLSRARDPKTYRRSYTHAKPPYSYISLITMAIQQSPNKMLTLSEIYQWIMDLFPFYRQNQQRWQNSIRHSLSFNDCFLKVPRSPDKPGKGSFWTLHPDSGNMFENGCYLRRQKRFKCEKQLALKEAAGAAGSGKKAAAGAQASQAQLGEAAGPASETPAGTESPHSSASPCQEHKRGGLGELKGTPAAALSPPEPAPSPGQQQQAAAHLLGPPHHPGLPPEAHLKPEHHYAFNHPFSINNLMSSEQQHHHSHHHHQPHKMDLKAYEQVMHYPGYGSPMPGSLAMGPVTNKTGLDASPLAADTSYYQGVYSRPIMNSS
In short: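 Cells: HepG2, transient multiplex reporter transfection. Exposure 24 h. Detection: reporter-specific RT-PCR, fluorescent labelling, restriction digest, capillary electrophoresis. Analysis: bidirectional curve fit, DMSO as negative control.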

[17] = ATG_FoxO_CIS: Attagene CIS-FACTORIAL HepG2 Assay for human Forkhead box O (FoxO) (AID 2282943); details: HepG2 Attagene cis-reporter, FoxO element, mRNA; actives raise or lower the signal
In short: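 Values reflect reporter mRNA induction or loss in HepG2 cells 24 h post-dosing, fitted bidirectionally with DMSO as negative control and baseline. Detection used RT-PCR and fluorescence capillary electrophoresis.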

[18] = ATG_GATA_CIS: Attagene CIS-FACTORIAL HepG2 Assay for human GATA Binding Protein (AID 2282944); details: HepG2 GATA cis-element reporter, Attagene multiplex mRNA; actives raise or lower the signal
In short: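 Read-out: fluorescent reporter mRNA fragments resolved by capillary electrophoresis after RT-PCR. Human liver HepG2 cells carried transiently transfected cis-regulated reporter constructs; chemicals incubated 24 h; gain or loss of signal fitted relative to DMSO.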

[19] = ATG_EGR_CIS: Attagene CIS-FACTORIAL HepG2 Assay for human Early Growth Response 1 (EGR1) (AID 2282938); details: HepG2 Attagene CIS-FACTORIAL EGR reporter mRNA; actives raise or lower the signal
In short: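 HepG2, transient MRTU transfection (cis promoters), 24 h compound. RNA → RT (oligo-dT) → PCR → 6-FAM labelling → HpaI cut → CE fluorescence. Bidirectional fit, DMSO baseline.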

Measured: AC50

N#CN=C1SCCN1Cc1ccc(Cl)nc1
not listed: [19]
inactive: all other assays above

CN=C=S
active: [2] 13.7 µM | [3] 15.4 µM | [8] 16.5 µM
not listed: [17]
inactive: all other assays above

CCOc1cc(C(C)(C)C)ccc1C1COC(c2c(F)cccc2F)=N1 (stereo unspecified)
active: [2] 4.09 µM | [5] 13.2 µM | [9] 4.26 µM
not listed: [17]
inactive: all other assays above

CS(=O)(=O)c1ccc(C(=O)C2C(=O)CCCC2=O)c([N+](=O)[O-])c1
not listed: [9]
inactive: all other assays above

CCOP(=O)(OCC)Oc1nc(Cl)c(Cl)cc1Cl
active: [4] 19.6 µM | [14] 39.1 µM
not listed: [17]
inactive: all other assays above

COc1cc(OC)nc(NC(=O)NS(=O)(=O)c2ncccc2OCC(F)(F)F)n1
not listed: [9] | [19]
inactive: all other assays above

CC(C)N1C(=O)N(c2ccccc2)CSC1=NC(C)(C)C
not listed: [9] | [17]
inactive: all other assays above

CCN(CC)c1nc(C)cc(OP(=S)(OC)OC)n1
active: [2] 21.9 µM | [5] 50 µM | [6] 30.7 µM | [14] 12.7 µM
not listed: [17] | [19]
inactive: all other assays above

CCCCC(O)(Cn1cncn1)c1ccc(Cl)cc1Cl (stereo unspecified)
active: [4] 19.5 µM | [8] 33.3 µM | [11] 50 µM | [19] 50 µM | [14] 12.6 µM
not listed: [9] | [17]
inactive: all other assays above

Cc1c(COC(=O)[C@@H]2[C@H](/C=C(\Cl)C(F)(F)F)C2(C)C)cccc1-c1ccccc1
active: [4] 11.3 µM | [14] 20.9 µM
not listed: [17] | [19]
inactive: all other assays above

CC(C)Oc1cccc(NC(=O)c2ccccc2C(F)(F)F)c1
active: [2] 13.6 µM | [3] 5.21 µM | [4] 41.8 µM | [6] 22.2 µM | [8] 9.92 µM | [9] 9.42 µM | [14] 13.3 µM
not listed: [17] | [19]
inactive: all other assays above

CS(=O)(=O)c1cc(C(F)(F)F)ccc1C(=O)c1cnoc1C1CC1
not listed: [19]
inactive: all other assays above

COP(=S)(OC)Oc1ccc([N+](=O)[O-])c(C)c1
active: [2] 17.8 µM | [8] 32.7 µM | [14] 13.7 µM
not listed: [9] | [19]
inactive: all other assays above

CCCCOCN(C(=O)CCl)c1c(CC)cccc1CC
active: [2] 0.654 µM | [3] 0.647 µM
not listed: [9] | [19]
inactive: all other assays above

COC(=O)NC(=S)Nc1ccccc1NC(=S)NC(=O)OC
active: [2] 29 µM | [3] 28.7 µM | [6] 73.9 µM | [8] 26.3 µM
not listed: [9] | [17]
inactive: all other assays above
